# Source: publication PMC7862700, “An all-to-all approach to the identification of sequence-specific readers for epigenetic DNA modifications on cytosine”
# Columns and labels:
# Test in all cases: DAPPL (digital affinity profiling via proximity ligation, sequencing); 10 mM Tris-HCl pH 7.5, 50 mM NaCl, 1 mM DTT, 4% glycerol, room temperature, 30 min; GST-TFs on glutathione beads, 16-mer random dsDNA library, 0.1% formaldehyde crosslink after washing; high values mean tight binding
# FEV = target: T1, FEV (Homo sapiens, UniProt Q99581 1-238); conditions: protein: recombinant; tags: N-terminal GST; dsDNA, one strand shown
# T1 sequence: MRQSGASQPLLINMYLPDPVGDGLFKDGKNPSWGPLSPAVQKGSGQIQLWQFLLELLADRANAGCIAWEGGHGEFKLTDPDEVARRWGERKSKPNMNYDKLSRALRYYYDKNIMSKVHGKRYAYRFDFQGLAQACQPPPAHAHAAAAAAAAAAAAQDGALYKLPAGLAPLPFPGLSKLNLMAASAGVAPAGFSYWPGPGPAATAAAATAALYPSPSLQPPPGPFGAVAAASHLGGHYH
# Outline: (§1)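 Beads coated with glutathione captured GST-fused human transcription factors that had been expressed in yeast, and the factors were then given DNA barcodes and pooled with a tag-only sample. The pools were incubated with 200 nmole of a random double-stranded 16-mer DNA library in Tris/NaCl/DTT/glycerol buffer for 30 min at room temperature, washed, crosslinked with 0.1% formaldehyde and proximity-ligated with BsaI/T4 ligase at 37 °C for 1 h. PCR amplification and Illumina NextSeq500 sequencing came last. Binding signal is each hexamer's read frequency for a factor divided by its frequency for the tag-only sample.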
# ETV5 = ETV5 (Homo sapiens, UniProt P41161 1-510); conditions: protein: recombinant; tags: N-terminal GST; dsDNA, one strand shown
# Outline: as §1
# HSF1 = HSF1 (Homo sapiens, UniProt Q00613 1-529); conditions: protein: recombinant; tags: N-terminal GST; chain copies: 3; dsDNA, one strand shown
# Outline: as §1
# SPIC = target: T2, SPIC (Homo sapiens, UniProt Q8N5J4 1-248); conditions: protein: recombinant; tags: N-terminal GST; dsDNA, one strand shown
# T2 sequence: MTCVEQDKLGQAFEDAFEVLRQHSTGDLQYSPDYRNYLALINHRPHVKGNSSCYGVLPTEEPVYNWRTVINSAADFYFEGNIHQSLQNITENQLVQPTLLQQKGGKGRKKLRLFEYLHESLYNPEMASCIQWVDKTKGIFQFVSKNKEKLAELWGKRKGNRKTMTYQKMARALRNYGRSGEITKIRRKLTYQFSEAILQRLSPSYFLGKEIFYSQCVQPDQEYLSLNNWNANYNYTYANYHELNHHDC
# Outline: as §1
# ELF4 = ELF4 (Homo sapiens, UniProt Q99607 1-663); conditions: protein: recombinant; tags: N-terminal GST; dsDNA, one strand shown
# Outline: as §1
# ELK4 = target: T3, ELK4 (Homo sapiens, UniProt P28324-2 1-405); conditions: protein: recombinant; tags: N-terminal GST; dsDNA, one strand shown
# T3 sequence: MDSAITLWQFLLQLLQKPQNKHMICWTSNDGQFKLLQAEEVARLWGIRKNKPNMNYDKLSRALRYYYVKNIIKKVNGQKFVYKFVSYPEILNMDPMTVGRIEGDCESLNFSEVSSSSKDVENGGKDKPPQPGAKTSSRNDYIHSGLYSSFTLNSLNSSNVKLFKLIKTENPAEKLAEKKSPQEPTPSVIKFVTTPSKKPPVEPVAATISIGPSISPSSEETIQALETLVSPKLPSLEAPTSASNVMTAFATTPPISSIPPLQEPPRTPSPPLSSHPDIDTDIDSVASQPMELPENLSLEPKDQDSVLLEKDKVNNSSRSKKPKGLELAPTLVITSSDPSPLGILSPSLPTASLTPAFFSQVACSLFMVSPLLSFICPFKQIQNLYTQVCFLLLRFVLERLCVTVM
# Outline: as §1
# ETV2 = target: T4, ETV2 (Homo sapiens, UniProt O00321 1-342); conditions: protein: recombinant; tags: N-terminal GST; dsDNA, one strand shown
# T4 sequence: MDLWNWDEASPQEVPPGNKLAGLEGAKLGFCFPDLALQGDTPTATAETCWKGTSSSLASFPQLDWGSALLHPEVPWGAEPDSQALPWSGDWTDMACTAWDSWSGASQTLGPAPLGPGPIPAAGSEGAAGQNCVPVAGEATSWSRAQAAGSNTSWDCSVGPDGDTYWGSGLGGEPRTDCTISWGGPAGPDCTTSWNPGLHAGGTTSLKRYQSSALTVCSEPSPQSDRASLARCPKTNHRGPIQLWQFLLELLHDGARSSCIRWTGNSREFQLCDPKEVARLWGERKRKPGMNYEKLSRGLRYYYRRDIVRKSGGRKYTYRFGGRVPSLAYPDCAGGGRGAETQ
# Outline: as §1
# ELF3 = target: T5, ELF3 (Homo sapiens, UniProt P78545 1-371); conditions: protein: recombinant; tags: N-terminal GST; dsDNA, one strand shown
# T5 sequence: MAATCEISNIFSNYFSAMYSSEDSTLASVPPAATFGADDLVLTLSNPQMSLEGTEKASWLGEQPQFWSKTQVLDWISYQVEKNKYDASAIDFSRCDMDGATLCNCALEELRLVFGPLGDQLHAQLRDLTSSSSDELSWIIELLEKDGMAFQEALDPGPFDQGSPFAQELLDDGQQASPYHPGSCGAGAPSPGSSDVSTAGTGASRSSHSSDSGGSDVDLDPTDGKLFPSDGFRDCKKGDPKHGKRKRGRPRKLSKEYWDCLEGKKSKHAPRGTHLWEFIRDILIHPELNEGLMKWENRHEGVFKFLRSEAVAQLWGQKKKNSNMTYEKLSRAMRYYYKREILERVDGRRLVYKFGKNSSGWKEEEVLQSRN
# Outline: as §1
# CRX = CRX (Homo sapiens, UniProt O43186 1-299); conditions: protein: recombinant; tags: N-terminal GST; dsDNA, one strand shown
# Outline: as §1
# Chain of HSF1 (Q00613 whole entry): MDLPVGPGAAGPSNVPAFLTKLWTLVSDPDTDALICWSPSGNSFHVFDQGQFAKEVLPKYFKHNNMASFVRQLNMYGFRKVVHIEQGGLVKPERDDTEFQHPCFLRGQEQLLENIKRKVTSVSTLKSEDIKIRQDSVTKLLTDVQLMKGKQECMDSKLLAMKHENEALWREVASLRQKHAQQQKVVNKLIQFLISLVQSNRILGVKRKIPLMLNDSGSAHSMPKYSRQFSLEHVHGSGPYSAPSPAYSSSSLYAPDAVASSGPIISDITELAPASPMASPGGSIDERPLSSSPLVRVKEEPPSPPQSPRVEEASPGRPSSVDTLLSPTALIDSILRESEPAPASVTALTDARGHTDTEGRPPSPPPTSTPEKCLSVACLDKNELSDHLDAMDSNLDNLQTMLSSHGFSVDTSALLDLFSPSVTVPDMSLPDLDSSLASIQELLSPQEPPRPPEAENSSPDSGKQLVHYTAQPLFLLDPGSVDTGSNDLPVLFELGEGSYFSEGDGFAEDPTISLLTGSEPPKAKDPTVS
# Chain of ETV5 (P41161 whole entry): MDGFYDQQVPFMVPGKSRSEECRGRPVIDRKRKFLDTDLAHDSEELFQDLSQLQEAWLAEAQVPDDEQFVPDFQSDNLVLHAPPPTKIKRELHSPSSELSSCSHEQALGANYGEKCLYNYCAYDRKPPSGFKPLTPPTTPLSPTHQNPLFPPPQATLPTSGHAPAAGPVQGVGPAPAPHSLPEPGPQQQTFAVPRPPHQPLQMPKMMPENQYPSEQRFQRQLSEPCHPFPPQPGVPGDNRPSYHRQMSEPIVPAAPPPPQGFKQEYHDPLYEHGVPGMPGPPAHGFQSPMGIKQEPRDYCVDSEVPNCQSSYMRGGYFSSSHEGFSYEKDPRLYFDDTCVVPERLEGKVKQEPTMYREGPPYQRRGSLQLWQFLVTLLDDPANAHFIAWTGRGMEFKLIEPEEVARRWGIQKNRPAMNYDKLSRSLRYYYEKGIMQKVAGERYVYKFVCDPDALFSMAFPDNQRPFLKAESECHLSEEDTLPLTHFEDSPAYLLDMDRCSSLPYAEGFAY
# Chain of ELF4 (Q99607 whole entry): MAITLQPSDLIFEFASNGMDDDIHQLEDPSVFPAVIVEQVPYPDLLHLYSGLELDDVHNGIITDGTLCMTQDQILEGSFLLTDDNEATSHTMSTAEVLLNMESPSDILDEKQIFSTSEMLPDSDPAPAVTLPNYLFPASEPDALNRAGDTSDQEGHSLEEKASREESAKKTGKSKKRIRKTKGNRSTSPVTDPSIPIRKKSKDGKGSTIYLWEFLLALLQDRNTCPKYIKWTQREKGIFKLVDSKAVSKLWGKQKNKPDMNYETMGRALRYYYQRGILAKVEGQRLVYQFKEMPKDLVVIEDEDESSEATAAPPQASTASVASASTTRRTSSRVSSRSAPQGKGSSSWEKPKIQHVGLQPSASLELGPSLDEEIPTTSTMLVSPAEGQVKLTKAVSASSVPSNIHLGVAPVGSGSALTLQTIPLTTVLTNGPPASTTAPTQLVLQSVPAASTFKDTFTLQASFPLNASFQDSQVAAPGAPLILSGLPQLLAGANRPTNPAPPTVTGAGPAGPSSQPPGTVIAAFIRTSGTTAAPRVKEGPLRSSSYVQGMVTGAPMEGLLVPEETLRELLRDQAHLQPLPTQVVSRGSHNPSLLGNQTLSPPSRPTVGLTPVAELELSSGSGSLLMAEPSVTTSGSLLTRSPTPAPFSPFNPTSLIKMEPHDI
# Chain of CRX (O43186 whole entry): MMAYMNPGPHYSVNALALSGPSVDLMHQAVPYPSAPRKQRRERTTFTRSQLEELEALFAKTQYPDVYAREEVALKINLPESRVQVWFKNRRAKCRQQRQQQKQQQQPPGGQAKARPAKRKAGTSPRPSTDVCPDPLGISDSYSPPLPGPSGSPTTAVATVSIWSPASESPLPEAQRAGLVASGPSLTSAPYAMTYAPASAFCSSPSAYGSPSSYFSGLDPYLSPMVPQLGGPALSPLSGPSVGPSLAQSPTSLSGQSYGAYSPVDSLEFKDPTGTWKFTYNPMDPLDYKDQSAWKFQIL
sequence,measurement,setting,value
TCTTGG,binding signal,FEV,"1.3 fold enrichment (6-mer frequency, TF over GST control)"
same,binding signal,ETV5,"1.32 fold enrichment (6-mer frequency, TF over GST control)"
same,binding signal,HSF1,"1.39 fold enrichment (6-mer frequency, TF over GST control)"
same,binding signal,SPIC,"1.47 fold enrichment (6-mer frequency, TF over GST control)"
same,binding signal,ELF4,"1.39 fold enrichment (6-mer frequency, TF over GST control)"
same,binding signal,ELK4,"1.41 fold enrichment (6-mer frequency, TF over GST control)"
same,binding signal,ETV2,"1.22 fold enrichment (6-mer frequency, TF over GST control)"
same,binding signal,ELF3,"1.41 fold enrichment (6-mer frequency, TF over GST control)"
same,binding signal,CRX,"1.32 fold enrichment (6-mer frequency, TF over GST control)"
